For 8 compounds, growth results are on record in PubChem BioAssay (NCI).

About 83,000 compounds went through this panel and 20% of them were active in at least one assay; those are over-represented in the sample as a whole.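 How to read the values: 0–100, growth inhibition (40 = 60% inhibited); 0, no net growth; -100 to 0, cell death (-40 = 40% of starting cells died; -100 = all dead).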 Values without a mark were called inactive. The source made the active and inactive calls. How the source made its calls: active means growth percent below 10; inactive means the rest.

Some test systems named below: NCI-H23 lung; NCI-H226 lung; NCI-H460 lung; HOP-92 NSCLC; A549/ATCC NSCLC; 786-0 renal; COLO 205 colon; DU-145 prostate; MALME-3M melanoma; MDA-MB-231 breast; RXF 393 renal; SF-268 CNS; SF-295 CNS; SF-539 CNS; UACC-257 melanoma; M14 melanoma; NCI-H522 lung; K-562 leukemia.
Common to all, as to experiment: NCI-60 one-dose screen, 48 h (100 = growth as untreated, 0 = no growth, -100 = all killed)
Conditions in all cases: 10 µM

In the case of `CC(=O)[C@@]12O[C@](C)(c3ccccc3)O[C@@H]1CC1C3CCC4=CC(=O)CC[C@]4(C)C3CC[C@@]12C` (some centres not stated), the growth with NCI-H23 lung was 54.4%; in the test with NCI-H226 lung it was 78.5%; in the test on NCI-H460 lung it was 68.4%; in the test on HOP-92 NSCLC, 76.2%; in the test with A549/ATCC NSCLC, 70.7%; with 786-0 renal, 67.9%. Also, the growth in the test on COLO 205 colon was 81.7%; with DU-145 prostate it was 97.1%; in the test with MALME-3M melanoma, 85.2%; with MDA-MB-231 breast, 94.4%; in the test on RXF 393 renal it was 88.9%; with SF-268 CNS it was 77.4%. Besides, the growth in the test on SF-295 CNS is 44.4%; with SF-539 CNS, 91.6%; in the test with UACC-257 melanoma, 73.2%; with M14 melanoma, 87%.
As to `Nc1cc(-c2ccncc2)c[nH]c1=O`, the growth was 102% with NCI-H23 lung; 103% with NCI-H226 lung; 110% in the test on NCI-H460 lung; 90.9% in the test on HOP-92 NSCLC; 106% in the test with A549/ATCC NSCLC; 103% with 786-0 renal. Also, the growth with COLO 205 colon was 113%; in the test with DU-145 prostate it was 110%; in the test on MALME-3M melanoma, 123%; in the test on MDA-MB-231 breast, 115%; with RXF 393 renal, 125%; with SF-268 CNS, 103%. Besides, the figures for the growth in the test with SF-539 CNS, in the test on UACC-257 melanoma and with M14 melanoma were 104%, 111% and 107%, respectively.
As for `Clc1ccc2c(c1)C(N1CCNCC1)=Nc1ccccc1O2`, the growth in the test on NCI-H23 lung was 64.4%; in the test with NCI-H226 lung, 83.3%; in the test with NCI-H460 lung, 68.1%; in the test with HOP-92 NSCLC, 7.39% (active); in the test with A549/ATCC NSCLC, 65%; in the test with 786-0 renal, 56.1%. The growth with COLO 205 colon is -65.9% (active); in the test with DU-145 prostate, 68.4%; in the test with MALME-3M melanoma, 2.69% (active); with MDA-MB-231 breast, 19.4%; in the test on RXF 393 renal, 27.2%; in the test with SF-268 CNS, 52.9%. Further, the growth in the test on SF-295 CNS was 58%; in the test with SF-539 CNS it was 73.4%; with UACC-257 melanoma it was -18.3% (active); in the test with M14 melanoma, 15.7%.
With `C=C/C(C)=C/C[C@]1(C)[C@H](C)[C@@H](OC(=O)CCC)[C@H](O)[C@@]23C(=C[C@H](OC)C[C@@H]12)[C@@H](OC(=O)CCC)O[C@H]3OC(C)=O`, the growth in the test on NCI-H23 lung is -15.9% (active); with NCI-H226 lung, -52.9% (active); in the test on NCI-H460 lung it was 2.97% (active); in the test on NCI-H522 lung, -80.9% (active); in the test with A549/ATCC NSCLC it was 12.5%; with 786-0 renal, -79.9% (active). Also, the growth is -53.3% (active) in the test with COLO 205 colon; 14.3% in the test with DU-145 prostate; 10.3% in the test with K-562 leukemia; -63.7% (active) in the test with MALME-3M melanoma; -62.7% (active) with MDA-MB-231 breast; -89.4% (active) in the test on RXF 393 renal. Besides, the growth was -8.13% (active) in the test on SF-268 CNS, -59.6% (active) in the test on SF-295 CNS, -74.4% (active) in the test with SF-539 CNS and -45.7% (active) in the test on M14 melanoma.
Regarding `CC1/C=C/C=C/C=C/C=C/C=C/C=C/C=C/C(O[C@@H]2O[C@H](C)[C@H](O)[C@@H](O)[C@@H]2N)CC(O)C(C(=O)O)C(O)CC(=O)CC(O)CC(O)CC(O)CC(=O)CCCC(=O)CC(=O)OC1C(C)CC(C)C(O)CC(=O)c1ccc(N)cc1` (some centres not stated), the growth in the test on NCI-H23 lung was -96.5% (active); in the test with NCI-H226 lung it was -93% (active); with NCI-H460 lung, -81.8% (active); in the test with HOP-92 NSCLC, -88.2% (active); with A549/ATCC NSCLC, -100% (active); with 786-0 renal it was -94% (active). In addition, the growth was -83.2% (active) with COLO 205 colon; -98.7% (active) in the test with DU-145 prostate; -92.5% (active) in the test with MALME-3M melanoma; -94.8% (active) in the test with MDA-MB-231 breast; -90.9% (active) with RXF 393 renal; -95.8% (active) in the test on SF-268 CNS. For the same compound, the growth was -95.3% (active) with SF-295 CNS, -71.4% (active) with SF-539 CNS, -99.7% (active) in the test with UACC-257 melanoma and -88.7% (active) in the test on M14 melanoma.
Take `Cc1nc2n(c(=O)c1CCN1CCC(c3noc4cc(F)ccc34)CC1)CCC[C@@H]2O`: the growth is 92.1% with NCI-H23 lung; 99.6% with NCI-H226 lung; 105% in the test with NCI-H460 lung; 97.9% with HOP-92 NSCLC; 99.3% with A549/ATCC NSCLC; 107% in the test with 786-0 renal. In addition, the growth in the test on COLO 205 colon was 96.7%; in the test on DU-145 prostate it was 105%; in the test on MALME-3M melanoma, 89.6%; with MDA-MB-231 breast, 90.5%; in the test with RXF 393 renal, 108%; in the test on SF-268 CNS, 102%. The growth is 87% in the test on SF-295 CNS, 98.5% with SF-539 CNS, 96.2% in the test on UACC-257 melanoma and 104% in the test on M14 melanoma.
For the compound `CCc1cc(Cl)c(OC)c(C(=O)NCC2CCCN2CC)c1O` (configuration not stated), the growth with NCI-H23 lung was 85.5%; with NCI-H226 lung it was 94.7%; in the test on NCI-H460 lung it was 104%; with HOP-92 NSCLC it was 65.8%; in the test with A549/ATCC NSCLC, 95.6%; in the test on 786-0 renal, 97.8%. Also, the growth with COLO 205 colon is 103%; in the test on DU-145 prostate, 102%; in the test with MALME-3M melanoma it was 108%; in the test on MDA-MB-231 breast it was 50.6%; in the test with RXF 393 renal, 73%; in the test on SF-268 CNS, 98.2%. The growth was 85% with SF-295 CNS, 103% in the test with SF-539 CNS, 87.7% with UACC-257 melanoma and 103% with M14 melanoma.
As for `CN1CCc2c(sc3nc4n(-c5ccc(Cl)cc5)cnn4c(=O)c23)C1`, the growth in the test on NCI-H23 lung is 91.8%; in the test with NCI-H226 lung it was 92.2%; in the test with NCI-H460 lung, 124%; with NCI-H522 lung, 94.1%; in the test with A549/ATCC NSCLC it was 88.2%; with 786-0 renal, 96.4%. The growth was 97.7% with COLO 205 colon; 110% in the test on DU-145 prostate; 106% in the test on K-562 leukemia; 97% in the test with MALME-3M melanoma; 98.7% with MDA-MB-231 breast; 122% in the test with RXF 393 renal. Also, the growth in the test with SF-268 CNS was 95.6%; in the test with SF-295 CNS, 102%; in the test with SF-539 CNS, 106%; with M14 melanoma, 96.8%.
